Assay results from PubChem BioAssay (NCATS).
Records with an inconclusive call do not appear. The source made the active and inactive calls. Calls follow the shape of the dose curve; as a rule, active = well fitted cell-killing curve with a large enough effect; inconclusive = small, poorly fitted or top-dose-only effect; inactive = flat fitted curve, though single readings scatter.

Key:
[1] = Cell Viability - LYMP2-025 (AID 976); also: series mostly up to about 92 µM
How it was run: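 Human lymphoblastoid LYMP2-025 cells (2500/well) were pre-incubated 5 hr at 37 C, then treated with compounds for 24 hr at 37 C in complete medium. Viability was read as intracellular ATP by CellTiter-Glo luminescence; AC50 from Hill fits.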

[2] = Cell Viability - LYMP2-002 (AID 977);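 also: series mostly up to about 92 µM; compound exposure lasted 24 h at 37 °C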
How it was run: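 Human lymphoblastoid LYMP2-002 cells, 2500 per well, exposed to compounds for 24 h at 37 C in complete medium; viability read as intracellular ATP by CellTiter-Glo luminescence, AC50 from Hill fits.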

[3] = Cell Viability - LYMP2-006 (AID 978); also: series mostly up to about 92 µM; nearly all actives have a fitted effect of over 60% in size
How it was run: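 qHTS, 1536-well; 2500 cells/well, 5 hr 37 C; cpd 24 hr 37 C; CellTiter-Glo 30 min RT; luminescence. Tetraoctylammonium bromide pos. ctrl. AC50 via Hill eqn.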

[4] = Cell Viability - LYMP2-007 (AID 979);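 also: cells exposed to compound for 24 h before reading; nearly all actives have a fitted effect of over 60% in size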; also: potency is read from the fitted curve at half-maximal effect
How it was run: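 Human lymphoblastoid cells (2500/well) were plated in complete medium, incubated 5 hr at 37 C, then exposed to compounds for 24 hr at 37 C. Intracellular ATP was read by CellTiter-Glo luminescence after 30 min at room temperature; AC50 from Hill fits.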

[5] = Cell Viability - LYMP2-008 (AID 980); also: nearly all actives have a fitted effect of over 60% in size; also: potency is read from the fitted curve at half-maximal effect
How it was run: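 Human lymphoblastoid cells (2500/well) were plated, held 5 hr at 37 C, then exposed to compounds for 24 hr at 37 C in complete medium. Intracellular ATP was read by CellTiter-Glo luminescence; AC50 from Hill-fitted concentration-response.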

[6] = Cell Viability - LYMP2-010 (AID 981); also: nearly all actives have a fitted effect of over 55% in size; also: potency is read from the fitted curve at half-maximal effect
How it was run: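 Human lymphoblastoid LYMP2-010 cells (2500/well) were preincubated 5 hr at 37 C, then exposed to compounds for 24 hr at 37 C in complete medium. Intracellular ATP was measured by CellTiter-Glo luminescence after 30 min at room temperature; AC50 from Hill-fitted concentration-response.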

[7] = Cell Viability - LYMP2-012 (AID 982);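 also: cellular ATP by luciferase luminescence where a drop means cytotoxicity; cells exposed to compound for one day before reading; nearly all actives have a fitted effect of over 55% in size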
[8] = Cell Viability - LYMP2-014 (AID 983); also: series mostly up to about 92 µM; nearly all actives have a fitted effect of over 50% in size
How it was run: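 Human lymphoblastoid cells (2500/well) were pre-incubated 5 hr at 37 C, then exposed to compounds in complete medium for 24 hr at 37 C. Intracellular ATP was read by CellTiter-Glo luminescence after 30 min at room temperature; AC50 from Hill fits.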

[9] = Cell Viability - LYMP2-016 (AID 984); also: nearly all actives have a fitted effect of over 55% in size; also: potency is read from the fitted curve at half-maximal effect
How it was run: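 qHTS, 1536-well: 2500 LYMP2-016 cells/well, 5 hr 37 C, compound added, 24 hr 37 C, CellTiter-Glo 30 min RT, luminescence. Tetraoctylammonium bromide positive control. AC50 via Hill fit.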

[10] = Cell Viability - LYMP2-018 (AID 985);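 also: compound exposure lasted 24 hr at 37 °C; nearly all actives have a fitted effect of over 50% in size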; also: potency is read from the fitted curve at half-maximal effect
How it was run: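 Human lymphoblastoid cells (2500/well) were pre-incubated 5 hr at 37 C, then exposed to compounds for 24 hr at 37 C in complete medium. Viability was read as intracellular ATP by CellTiter-Glo luminescence; AC50 values came from Hill-equation fits.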

Measured: Potency

[Cl][In]([Cl])[Cl]
inactive: [1] | [2] | [3] | [4] | [5] | [6] | [7] | [8] | [9] | [10]

COC(=O)C1=C(C)NC(C)=C(C(=O)OC)C1c1ccccc1[N+](=O)[O-]
inactive: [1]

CCCCOC(=O)c1ccc(O)cc1
inactive: [1] | [2] | [3] | [4] | [5] | [6] | [7] | [8] | [9] | [10]

O=C1O[C@H]([C@@H](O)CO)C(O)=C1O
inactive: [1] | [2] | [3] | [4] | [5] | [7] | [8] | [9] | [10]

Cc1cc2nc3c(=O)[nH]c(=O)nc-3n(C[C@H](O)[C@H](O)[C@H](O)CO)c2cc1C
inactive: [1] | [2] | [3] | [4] | [5] | [6] | [7] | [8] | [9] | [10]

CN(C)CCC=C1c2ccccc2CCc2ccccc21
inactive: [1]

Oc1cccc(O)c1
inactive: [1] | [2] | [3] | [4] | [5] | [6] | [7] | [8] | [9] | [10]

COc1ccccc1O
inactive: [1] | [2] | [3] | [4] | [5] | [6] | [7] | [8] | [9] | [10]

CC12CCC(CC1)C(C)(C)O2
inactive: [2] | [3] | [4] | [5] | [6] | [7] | [8] | [9] | [10]

CC1(C)[C@@H]2CC[C@@]1(C)C(=O)C2
inactive: [1] | [2] | [3] | [4] | [5] | [6] | [7] | [8] | [9] | [10]

NCCNCCNCCNCCN
inactive: [1] | [2] | [3] | [4] | [5] | [6] | [7] | [8] | [9] | [10]

NC(=O)N/N=C/c1ccc([N+](=O)[O-])o1
inactive: [4]

NC(=O)c1ncn([C@@H]2O[C@H](CO)[C@@H](O)[C@H]2O)n1
inactive: [1] | [2] | [4] | [5] | [6] | [7] | [9] | [10]

Cc1cc(CC(=O)O)n(C)c1C(=O)c1ccc(Cl)cc1
inactive: [1] | [2] | [3] | [4] | [5] | [6] | [7] | [8] | [9] | [10]

Cc1c(O)cccc1C(=O)N[C@@H](CSc1ccccc1)[C@H](O)CN1C[C@H]2CCCC[C@H]2C[C@H]1C(=O)NC(C)(C)C
active: [4] 50.1 µM | [5] 39.8 µM | [6] 50.1 µM | [9] 50.1 µM | [10] 50.1 µM

Nc1ccc(S(=O)(=O)Nc2nccs2)cc1
inactive: [1] | [2] | [3] | [4] | [5] | [6] | [7] | [9] | [10]

C[C@]12C[C@H](O)[C@H]3[C@@H](CCC4=CC(=O)CC[C@@]43C)[C@@H]1CC[C@@H]2C(=O)CO
inactive: [1] | [2] | [3] | [4] | [5] | [6] | [7] | [8] | [9]

O=C1c2c(O)cccc2Cc2cccc(O)c21
inactive: [1] | [2] | [3] | [4] | [5] | [6] | [7] | [8] | [9] | [10]

CCCCCCCCCCCCOS(=O)(=O)O
inactive: [1] | [2] | [3] | [4] | [5] | [6] | [7] | [8] | [9] | [10]

NCCNCCNCCN
inactive: [1] | [2] | [4] | [5] | [6] | [7] | [8] | [9] | [10]
